KKLEB tox: counter-screen for CF NF-kB inhibitors: cytotoxicity | KKLEB CF airway cells viability, ATPlite luminescence, overnight; hits give low values; cells stimulated with P. aeruginosa culture filtrate | activity change (cytotoxicity), % at 5 µM | 360,000 tested, 0.36% active | AID 602141;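 active = corrected activity change at or below -50% at 5 µM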
Peg3 prom inh: Peg3 promoter activity inhibition; AID 588405; inhibition, % at 20 µM; 360,000 tested, 1.7% active; HeLa PEG-Prom luciferase reporter, luminescence, overnight;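 active = inhibition of at least 50% at 20 µM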
TROY NFkB inh: blocks TROY-dependent signaling in reporter cells. Q293 LMP1-TROYcd NF-kB luciferase reporter, 4 h. inhibition, % at 10 µM. 360,000 tested, 0.98% active. AID 1347056;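 active = compounds whose plate-normalised and pattern-corrected inhibition of the luciferase reporter signal at the single screening dose is 50% or more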
TWEAK-Fn14 inh: TWEAK-Fn14 signaling inhibition; inhibition, % at 10 µM; TWEAK-stimulated Fn14 reporter cells, luciferase luminescence, 8 h; AID 1159606; 360,000 tested, 2% active; in the data active = inhibition above about 50%
HIF-2a inh: blocks HIF-2a reporter activity; 786-0 RCC cells HIF-2a reporter, luciferase luminescence, overnight; AID 624352; inhibition, % at 18.8 µM; 360,000 tested, 0.72% active;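 active = inhibition of the luminescence signal of 40% or more relative to plate controls, in a single-dose primary screen at 18.75 µM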
CF NFkB inh: cystic fibrosis NF-kB activation inhibition; KKLEB NF-kB-GFP reporter, PAF-induced, GFP fluorescence overnight; inhibition, % at 5 µM; 360,000 tested, 0.86% active; AID 588850;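 active = at least 50% inhibition at 5 µM, scaled per plate between neutral and stimulator controls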;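 also: PAF is a Pseudomonas aeruginosa culture filtrate used as stimulus; plate controls were PAF-stimulated DMSO wells for no effect and unstimulated DMSO wells for full effect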
CF NFkB conf: confirmation of cystic fibrosis induced NF-kB inhibitors; KKLEB CF airway cells, PAF-induced NF-kB-GFP fluorescence, overnight; 1,300 tested, 64% active; inhibition, % at 5 µM; AID 602472; shares compounds with CF NFkB inh; in the data active = inhibition above about 40%;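 also: stimulus PAF is a Pseudomonas aeruginosa filtrate and not platelet activating factor; plate controls were DMSO wells with stimulus for no effect and unstimulated DMSO wells for full effect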
* = called active by the depositor; . = not tested or not shown; ! = not confirmed by another sample. Most compounds without a hit are left out; they make up all but 3.9% or so of the library.

SMILES	KKLEB tox	Peg3 prom inh	TROY NFkB inh	TWEAK-Fn14 inh	HIF-2a inh	CF NFkB inh	CF NFkB conf
Oc1ccc(C[C@H]2CNC(=S)N2CC2CCCN2C[C@H](Cc2ccc(O)cc2)N2C[C@H](Cc3ccccc3)N(CC3CCCCC3)C2=S)cc1 (stereo partly specified)	-7	92*	0	62*	-28	52*	45*
CC1=NN(c2ccccc2)C(=O)/C1=C\c1cn(-c2ccccc2)nc1C	6	-10	-6	-18	9	-2	.
O=C(CC(Nc1ccccc1)C(=O)O)c1ccccc1 (stereo unspecified)	-2	-202	-25	6	-222	-4	.
CCc1c(C)nc2c(OC)cccc2c1SCCC(=O)O	-12	2	12	-10	16	16	.
COc1ccc([C@H]2C[C@H](n3cc(-c4ccc(F)cc4)nn3)[C@@H](O)CN2Cc2cccs2)cc1	-3	10	21	-8	8	-3	.
CN(CC(=O)Nc1ccccc1Cl)C(=O)COC(=O)c1ccc(S(=O)(=O)C(F)F)cc1	-16	-4	-8	4	10	14	.
C=C1C(=O)[C@]23C[C@H]1CC[C@H]2[C@]1(C)[C@@H](OC(C)=O)CC[C@@](C)(C(=O)O)[C@H]1C[C@@H]3O	-19	93*	27	79*	30	92*	93*
Cc1ccc(/C=[N+](\[O-])c2ccc(N(C)C)cc2)c2nsnc12	-24	-158	19	57*	21	68*	-68
Cc1ccc(N(C)C(=O)c2cc(S(=O)(=O)N3CCCCC3)c[nH]2)cc1	1	14	13	15	10	50*	56*
CCC1Nc2ncnc(N3CCCCC3)c2N(Cc2ccc(C)cc2)C1=O (stereo unspecified)	-10	7	8	-18	19	71*!	17
COc1ccc(OCC(O)Cn2c(=N)n(CCN3CCCCC3)c3ccccc32)cc1 (stereo unspecified)	-12	16	0	-25	22	7	.
COc1ccc(-c2cnc(N)nc2-c2ccc(OC)cc2O)cc1	-13	13	22	46	31	56*	51*
O=S(=O)(Nc1nc2ccccc2[nH]1)c1ccc2ccccc2c1	-8	9	-8	3	1	8	.
Cc1ccc(-c2nnc(-c3ccccc3)c(-c3ccccc3)n2)cc1	17	-23	-18	-4	-62	5	.
C[C@]12CCC(O)CC1CCC1C2CC[C@]2(C)C(c3cc(C(F)(F)F)n[nH]3)CCC12 (stereo partly specified)	-37	101*	61*	-36	36	56*	71*
O=C(OCC(=O)N1CCCC1=O)c1cccc([N+](=O)[O-])c1	-5	-26	4	2	-12	22	.
CCCCn1nc2cc(C(=O)NCc3cc(C(F)(F)F)cc(C(F)(F)F)c3)ccc2c1OCC	-20	-9	-18	-40	-14	-8	.
CC1Sc2ccc(Cl)cc2-c2nc(N)ncc21 (stereo unspecified)	-24	9	36	42	28	66*	77*
COc1ccccc1[C@]1(C)ON(c2ccccc2C(F)(F)F)C1=O	-14	82*	-3	16	35	56*	70*
CCc1c(C)nc2ccc(Br)cc2c1SCCC#N	-19	18	48	79*	23	73*	89*
CC(C)OCC(O)CN1CCN(CCN2C(=O)c3cccc4cccc(c34)C2=O)CC1 (stereo unspecified)	-17	10	-19	-15	1	11	.
COc1ccc(-c2cc3ccccc3n2CC(O)CNC(CO)(CO)CO)cc1 (stereo unspecified)	-9	-18	-73	6	-38	4	.
CCOc1ccc(CCN2C(=S)N([C@@H](Cc3ccc(O)cc3)CN3CCC[C@@H]3CN3C(=S)NC[C@@H]3CC(C)C)C[C@@H]2Cc2ccc(O)cc2)cc1	-16	101*	32	46	-48	55*	-15
CCCCn1nc2cc(C(=O)NCc3ccc(C(F)(F)F)cc3C(F)(F)F)ccc2c1OCC	0	-9	-8	-27	-11	-51	.
COc1ccccc1NC(=O)Nc1ccc(Cl)c(S(=O)(=O)Nc2ccccc2OC)c1	7	22	13	30	10	-2	.
SMILES	KKLEB tox	Peg3 prom inh	TROY NFkB inh	TWEAK-Fn14 inh	HIF-2a inh	CF NFkB inh	CF NFkB conf
Cc1ccccc1Cn1ccc(NC(=O)c2nn(C)cc2[N+](=O)[O-])n1	-9	-62	78*	87*	2	60*	-78
COc1ccc(-c2ccc(CN3C(CC(C)C)C(=O)N(Cc4cn(Cc5ccco5)nn4)CCS3(=O)=O)cc2)cc1 (stereo unspecified)	-9	19	-5	4	17	57*	36
Cc1cnc(NC(=O)CCCc2nc3ccccc3s2)s1	16	98*	-12	-1	-42	84*	89*
COC(=O)C1CC(O)CN1C(=O)Nc1cccc(C(F)(F)F)c1 (stereo unspecified)	-1	0	-5	-1	10	9	.
COc1ccc(OC)c(/C=C/C(=O)N2C(=O)c3cccc(N)c3C2=O)c1	-40	64*	-7	100*	7	60*	37
Cc1ccc2nc(SCC(=O)Nc3cc(C(F)(F)F)ccc3N3CCOCC3)[nH]c2c1	-8	15	40	28	21	50*	78*
O=C(c1cc(Cl)c(=O)n(Cc2ccc(Cl)cc2)c1)N1CCOCC1	-2	-3	-3	6	16	2	.
CC(=O)NC(CC(C)C)C(=O)NC(Cc1ccccc1)C(=O)CCl (stereo unspecified)	-21	32	10	10	-9	52*	56*
COc1ccc2[nH]c3c(c2c1)CCNC3=O	-6	0	25	61*	-20	52*	83*
CC(=O)Nc1nc2cc3c(cc2s1)OCCO3	-7	-202	-46	31	-145	28	.
CCOC(=O)C1=C(CC)Nc2ccccc2N=C1NC(=O)Nc1ccc(Cl)c(Cl)c1	-25	-16	53*	73*	-72	56*	101*
O=C(O)c1cccc(Nc2ncnc3ccc(Br)cc23)c1	-7	1	-11	-6	1	0	.
Cc1ccc(C(=O)Nc2ccc(CC(=O)O)cc2)o1	-1	10	-7	0	18	-6	.

Screens deposited in PubChem by Sanford-Burnham Center for Chemical Genomics.
